Among all 5,500 compounds or so, about 2,000 (36%) were called active. About 18% were inconclusive and are not listed. No stated cut-off is given here; in the data, active means normalized growth mostly below about 0.91 (no sharp cut-off); inconclusive means no clear call, values can overlap the other calls; inactive means mostly above about 0.92. The list shows a part of the results.
Assay: chemical genetic growth profiling, strain panel (AID 1159580);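 further: tested at 20 µM; growth read once vehicle control cultures reached saturation at 30 °C; 1 = growth at the plate median or of vehicle wells; lower values mean less growth of the strain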
Conditions: growth OD

Measured: normalized growth

CC(C)=CCc1c2c(c(O)c3c(=O)c(O)c(-c4ccccc4)oc13)C=CC(C)(C)O2
inactive: S. cerevisiae deletion strains, locus YBR009C, strain hhf1, hits give low values 0.917 | S. cerevisiae deletion strains, locus YBR021W, strain FUR4, hits give low values 0.958 | S. cerevisiae deletion strains, locus YBR171W, strain sec66, hits give low values 0.939 | S. cerevisiae deletion strains, locus YBR279W, strain paf1, hits give low values 0.988 | S. cerevisiae deletion strains, locus YCL016C, strain dcc1, hits give low values 0.962 | S. cerevisiae deletion strains, locus YDL005C, strain med2, hits give low values 0.981 | S. cerevisiae deletion strains, locus YDL040C, strain nat1, hits give low values 1.01 | S. cerevisiae deletion strains, locus YDR001C, strain nth1, hits give low values 0.931 | S. cerevisiae deletion strains, locus YDR137W, strain rgp1, hits give low values 1.04 | S. cerevisiae deletion strains, locus YDR159W, strain sac3, hits give low values 0.876 | S. cerevisiae deletion strains, locus YDR195W, strain ref2 0.896 | S. cerevisiae deletion strains, locus YER016W, strain bim1, hits give low values 0.987 | S. cerevisiae deletion strains, locus YER110C, hits give low values 0.927 | S. cerevisiae deletion strains, locus YGL078C, strain dbp3, hits give low values 0.942 | S. cerevisiae deletion strains, locus YGL167C, strain pmr1, hits give low values 0.996 | S. cerevisiae deletion strains, locus YGL227W, strain vid30, hits give low values 0.973 | S. cerevisiae deletion strains, locus YGL240W, strain doc1, hits give low values 0.977 | S. cerevisiae deletion strains, locus YGR252W, strain gcn5, hits give low values 0.774 | S. cerevisiae deletion strains, locus YHR013C, strain ard1, hits give low values 0.998 | S. cerevisiae deletion strains, locus YJL129C, strain trk1, hits give low values 0.894 | S. cerevisiae deletion strains, locus YKL009W, strain mrt4, hits give low values 1.02 | S. cerevisiae deletion strains, locus YKL068W, hits give low values 0.977 | S. cerevisiae deletion strains, locus YKL085W, strain MDH1 (second series), hits give low values 0.984 | S. cerevisiae deletion strains, locus YKL085W, strain MDH1, hits give low values 0.984 | S. cerevisiae deletion strains, locus YKL160W, strain elf1, hits give low values 0.99 | S. cerevisiae deletion strains, locus YLL026W, hits give low values 0.94 | S. cerevisiae deletion strains, locus YLL041C, strain sdh2, hits give low values 0.979 | S. cerevisiae deletion strains, locus YLR102C, strain apc9, hits give low values 0.93 | S. cerevisiae deletion strains, locus YMR078C, strain ctf18, hits give low values 0.92 | S. cerevisiae deletion strains, locus YNL250W, strain rad50, hits give low values 0.951 | S. cerevisiae deletion strains, locus YNL322C, strain KRE1 (second series), hits give low values 0.943 | S. cerevisiae deletion strains, locus YNR049C, strain mso1, hits give low values 0.958 | S. cerevisiae deletion strains, locus YOL012C, strain htz1 0.278 | S. cerevisiae deletion strains, locus YOR290C, strain snf2, hits give low values 0.887 | S. cerevisiae deletion strains, locus YPL240C, strain hsp82, hits give low values 0.956 | S. cerevisiae deletion strains, locus YPR141C, strain kar3, hits give low values 0.962
active: S. cerevisiae deletion strains, locus YAL021C, strain ccr4, hits give low values 0.79 | S. cerevisiae deletion strains, locus YAL026C, strain drs2, hits give low values 0.566 | S. cerevisiae deletion strains, locus YAL030W, strain snc1, hits give low values 0.886 | S. cerevisiae deletion strains, locus YBL061C, strain skt5, hits give low values 0.688 | S. cerevisiae deletion strains, locus YBR023C, strain chs3, hits give low values 0.687 | S. cerevisiae deletion strains, locus YBR229C, strain ROT2, hits give low values 0.829 | S. cerevisiae deletion strains, locus YBR231C, strain swc5, hits give low values 0.678 | S. cerevisiae deletion strains, locus YCL011C, strain gbp2, hits give low values 0.683 | S. cerevisiae deletion strains, locus YCL029C, strain bik1, hits give low values 0.678 | S. cerevisiae deletion strains, locus YCL061C, strain MRC1, hits give low values 0.748 | S. cerevisiae deletion strains, locus YCL069W, strain vba3, hits give low values 0.751 | S. cerevisiae deletion strains, locus YCR088W, strain abp1, hits give low values 0.835 | S. cerevisiae deletion strains, locus YDL035C, strain GPR1, hits give low values 0.589 | S. cerevisiae deletion strains, locus YDL074C, strain BRE1, hits give low values 0.49 | S. cerevisiae deletion strains, locus YDL101C, strain DUN1, hits give low values 0.628 | S. cerevisiae deletion strains, locus YDL185W, strain tfp1, hits give low values 0.769 | S. cerevisiae deletion strains, locus YDL192W, strain arf1, hits give low values 0.732 | S. cerevisiae deletion strains, locus YDR069C, strain doa4, hits give low values 0.613 | S. cerevisiae deletion strains, locus YDR101C, strain arx1, hits give low values 0.809 | S. cerevisiae deletion strains, locus YDR162C, strain NBP2, hits give low values 0.326 | S. cerevisiae deletion strains, locus YDR297W, strain sur2, hits give low values 0.821 | S. cerevisiae deletion strains, locus YDR318W, strain mcm21, hits give low values 0.73 | S. cerevisiae deletion strains, locus YDR334W, strain swr1, hits give low values 0.582 | S. cerevisiae deletion strains, locus YDR335W, strain msn5, hits give low values 0.793 | S. cerevisiae deletion strains, locus YDR388W, hits give low values 0.745 | S. cerevisiae deletion strains, locus YDR392W, strain spt3, hits give low values 0.602 | S. cerevisiae deletion strains, locus YDR502C, strain sam2, hits give low values 0.794 | S. cerevisiae deletion strains, locus YEL003W, strain gim4, hits give low values 0.683 | S. cerevisiae deletion strains, locus YEL037C, strain rad23, hits give low values 0.788 | S. cerevisiae deletion strains, locus YEL061C, strain CIN8 (second series), hits give low values 0.876 | S. cerevisiae deletion strains, locus YER015W, strain faa2, hits give low values 0.457 | S. cerevisiae deletion strains, locus YER111C, strain swi4, hits give low values 0.734 | S. cerevisiae deletion strains, locus YER155C, strain BEM2 (second series), hits give low values 0.755 | S. cerevisiae deletion strains, locus YER155C, strain BEM2, hits give low values 0.762 | S. cerevisiae deletion strains, locus YER167W, strain BCK2, hits give low values 0.683 | S. cerevisiae deletion strains, locus YFR010W, strain ubp6, hits give low values 0.632 | S. cerevisiae deletion strains, locus YGL086W, strain mad1, hits give low values 0.701 | S. cerevisiae deletion strains, locus YGL173C, strain kem1, hits give low values 0.475 | S. cerevisiae deletion strains, locus YGL248W, strain PDE1, hits give low values 0.586 | S. cerevisiae deletion strains, locus YGL253W, strain hxk2, hits give low values 0.657 | S. cerevisiae deletion strains, locus YGR078C, strain PAC10, hits give low values 0.554 | S. cerevisiae deletion strains, locus YGR135W, strain pre9, hits give low values 0.69 | S. cerevisiae deletion strains, locus YHR027C, strain rpn1, hits give low values 0.356 | S. cerevisiae deletion strains, locus YHR079C, strain IRE1 (second series), hits give low values 0.774 | S. cerevisiae deletion strains, locus YHR094C, strain hxt1, hits give low values 0.828 | S. cerevisiae deletion strains, locus YHR129C, strain ARP1, hits give low values 0.55 | S. cerevisiae deletion strains, locus YHR142W, strain chs7, hits give low values 0.653 | S. cerevisiae deletion strains, locus YHR200W, strain rpn10, hits give low values 0.731 | S. cerevisiae deletion strains, locus YIL066C, strain RNR3, hits give low values 0.54 | S. cerevisiae deletion strains, locus YIL073C, strain SPO22, hits give low values 0.32 | S. cerevisiae deletion strains, locus YIL125W, strain kgd1, hits give low values 0.88 | S. cerevisiae deletion strains, locus YIR030C, strain dcg1, hits give low values 0.837 | S. cerevisiae deletion strains, locus YJL092W, strain hpr5, hits give low values 0.834 | S. cerevisiae deletion strains, locus YJL095W, strain BCK1 (second series), hits give low values 0.628 | S. cerevisiae deletion strains, locus YJL095W, strain BCK1, hits give low values 0.379 | S. cerevisiae deletion strains, locus YJL115W, strain asf1, hits give low values 0.829 | S. cerevisiae deletion strains, locus YJL134W, strain LCB3, hits give low values 0.778 | S. cerevisiae deletion strains, locus YJL154C, strain vps35, hits give low values 0.817 | S. cerevisiae deletion strains, locus YJL164C, strain tpk1, hits give low values 0.732 | S. cerevisiae deletion strains, locus YJL166W, strain qcr8, hits give low values 0.891 | S. cerevisiae deletion strains, locus YJL168C, strain set2, hits give low values 0.864 | S. cerevisiae deletion strains, locus YJL187C, strain SWE1 (second series), hits give low values 0.417 | S. cerevisiae deletion strains, locus YJL187C, strain SWE1, hits give low values 0.639 | S. cerevisiae deletion strains, locus YJR043C, strain POL32, hits give low values 0.496 | S. cerevisiae deletion strains, locus YKL190W, strain CNB1, hits give low values 0.585 | S. cerevisiae deletion strains, locus YKR001C, strain vps1, hits give low values 0.816 | S. cerevisiae deletion strains, locus YKR026C, strain gcn3, hits give low values 0.899 | S. cerevisiae deletion strains, locus YKR091W, strain srl3, hits give low values 0.831 | S. cerevisiae deletion strains, locus YLL001W, strain dnm1, hits give low values 0.74 | S. cerevisiae deletion strains, locus YLR027C, strain aat2, hits give low values 0.86 | S. cerevisiae deletion strains, locus YLR039C, strain RIC1, hits give low values 0.379 | S. cerevisiae deletion strains, locus YLR058C, strain SHM2, hits give low values 0.563 | S. cerevisiae deletion strains, locus YLR221C, strain rsa3, hits give low values 0.835 | S. cerevisiae deletion strains, locus YLR258W, strain gsy2, hits give low values 0.892 | S. cerevisiae deletion strains, locus YLR262C, strain YPT6 (second series), hits give low values 0.542 | S. cerevisiae deletion strains, locus YLR268W, strain sec22, hits give low values 0.633 | S. cerevisiae deletion strains, locus YLR320W, strain mms22, hits give low values 0.762 | S. cerevisiae deletion strains, locus YLR342W, strain FKS1, hits give low values 0.514 | S. cerevisiae deletion strains, locus YLR357W, strain rsc2, hits give low values 0.61 | S. cerevisiae deletion strains, locus YLR370C, strain arc18, hits give low values 0.754 | S. cerevisiae deletion strains, locus YLR371W, strain rom2, hits give low values 0.623 | S. cerevisiae deletion strains, locus YLR384C, strain iki3, hits give low values 0.723 | S. cerevisiae deletion strains, locus YLR418C, strain cdc73, hits give low values 0.502 | S. cerevisiae deletion strains, locus YML016C, strain PPZ1, hits give low values 0.484 | S. cerevisiae deletion strains, locus YML032C, strain rad52, hits give low values 0.861 | S. cerevisiae deletion strains, locus YML120C, strain ndi1, hits give low values 0.822 | S. cerevisiae deletion strains, locus YML124C, strain tub3, hits give low values 0.878 | S. cerevisiae deletion strains, locus YMR058W, strain fet3, hits give low values 0.143 | S. cerevisiae deletion strains, locus YMR125W, strain sto1, hits give low values 0.872 | S. cerevisiae deletion strains, locus YMR129W, hits give low values 0.854 | S. cerevisiae deletion strains, locus YMR205C, strain PFK2, hits give low values 0.51 | S. cerevisiae deletion strains, locus YMR223W, strain ubp8, hits give low values 0.711 | S. cerevisiae deletion strains, locus YMR231W, strain pep5, hits give low values 0.533 | S. cerevisiae deletion strains, locus YMR307W, strain GAS1, hits give low values 0.53 | S. cerevisiae deletion strains, locus YNL067W, strain RPL9B, hits give low values 0.697 | S. cerevisiae deletion strains, locus YNL071W, strain lat1, hits give low values 0.898 | S. cerevisiae deletion strains, locus YNL153C, strain GIM3, hits give low values 0.619 | S. cerevisiae deletion strains, locus YNL209W, strain ssb2, hits give low values 0.277 | S. cerevisiae deletion strains, locus YNL233W, strain BNI4, hits give low values 0.548 | S. cerevisiae deletion strains, locus YNL248C, strain rpa49, hits give low values 0.842 | S. cerevisiae deletion strains, locus YNL271C, strain bni1, hits give low values 0.886 | S. cerevisiae deletion strains, locus YNL298W, strain CLA4, hits give low values 0.88 | S. cerevisiae deletion strains, locus YNL307C, strain MCK1, hits give low values 0.775 | S. cerevisiae deletion strains, locus YNR052C, strain pop2, hits give low values 0.824 | S. cerevisiae deletion strains, locus YOL006C, strain TOP1, hits give low values 0.319 | S. cerevisiae deletion strains, locus YOL147C, strain pex11, hits give low values 0.873 | S. cerevisiae deletion strains, locus YOR001W, strain rrp6, hits give low values 0.836 | S. cerevisiae deletion strains, locus YOR061W, strain CKA2, hits give low values 0.528 | S. cerevisiae deletion strains, locus YOR069W, strain VPS5, hits give low values 0.606 | S. cerevisiae deletion strains, locus YOR070C, strain gyp1, hits give low values 0.77 | S. cerevisiae deletion strains, locus YOR080W, strain dia2, hits give low values 0.818 | S. cerevisiae deletion strains, locus YOR083W, strain WHI5, hits give low values 0.616 | S. cerevisiae deletion strains, locus YOR106W, strain vam3, hits give low values 0.832 | S. cerevisiae deletion strains, locus YOR136W, strain idh2, hits give low values 0.84 | S. cerevisiae deletion strains, locus YOR144C, strain elg1, hits give low values 0.893 | S. cerevisiae deletion strains, locus YOR184W, strain ser1, hits give low values 0.661 | S. cerevisiae deletion strains, locus YOR265W, strain rbl2, hits give low values 0.699 | S. cerevisiae deletion strains, locus YOR270C, strain vph1, hits give low values 0.394 | S. cerevisiae deletion strains, locus YOR316C, strain cot1, hits give low values 0.865 | S. cerevisiae deletion strains, locus YPL051W, strain arl3, hits give low values 0.48 | S. cerevisiae deletion strains, locus YPL078C, strain atp4, hits give low values 0.879 | S. cerevisiae deletion strains, locus YPL106C, strain sse1, hits give low values 0.83 | S. cerevisiae deletion strains, locus YPL241C, strain CIN2, hits give low values 0.788 | S. cerevisiae deletion strains, locus YPR119W, strain clb2, hits give low values 0.914 | S. cerevisiae deletion strains, locus YPR163C, strain tif3, hits give low values 0.771 | S. cerevisiae deletion strains, locus YPR167C, strain met16, hits give low values 0.712 | S. cerevisiae deletion strains, strain wtn01, hits give low values 0.632 | S. cerevisiae strains, strain wild type, hits give low values 0.346

Source: PubChem BioAssay AID1159580 (chemical genetic matrix, 2015)
